Screens from PubChem BioAssay.
A selection: hits, their analogues and other compounds. The true share with any hit is near 3.1%.
VDR inhibitor: blocks the human vitamin D receptor. P11473. VDR-SRC2-3 peptide fluorescence polarization, 2 h. Potency, µM, actives largely listed as inhibitors. hit rate 0.93% among 400,000
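Fluorescence polarization assay measuring small-molecule disruption of VDR binding to the coregulator peptide SRC2-3. Compounds were pin-transferred (23 nl) into the reagent mix and incubated 2 h at room temperature before reading.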
Vif-APOBEC3G blk: blocks the Vif interaction with human APOBEC3G. HeLa A3G-eYFP + Vif (tagged APOBEC3G with the HIV-1 protein that degrades it), YFP fluorescence, overnight. Potency, µM (doses to about 46.1 µM), most hits filed as inhibitors. hit rate 0.076% among 410,000. AID 602310; further: nearly all actives have a fitted effect of over 60% in size
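Read-out is eYFP fluorescence (Ex 488/Em 500-530) from Vif-expressing HeLa A3G-eYFP cells; more signal means A3G escaped Vif-mediated degradation. Cells plated overnight, compound pinned in, incubated overnight at 37 deg C.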
TSHR antagonist: antagonists of human thyroid stimulating hormone receptor; hit rate 0.2% among 330,000; TSHR-expressing cells, TSH-stimulated cAMP HTRF, 2 h; stronger effect = lower value; AID 504810; P16473; activity change, negative = inhibition, % at 11.5 µM;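 active means activity change below a set negative limit, meaning inhibition stronger than a set level, cut at about -70% in these data; inconclusive means activity change between two set negative limits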
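Inhibition of cAMP made by TSHR-expressing cells under TSH stimulation (4nM final, EC80; 2 h, 37 deg C) is quantified with a one-step lysis HTRF kit, anti-cAMP cryptate versus cAMP-d2.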
Vif-A3F inh: inhibitors of Vif-A3F interaction | HeLa A3F-eYFP + Vif (tagged APOBEC3F with the HIV-1 protein that degrades it), YFP fluorescence increase | Potency, µM (titrated, usually from 46.1 µM) | hit rate 0.2% among 390,000; further: nearly all actives have a fitted effect of over 65% in size
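HeLa cells stably expressing A3F-eYFP plus Vif, plated and incubated overnight at 37 deg C, then exposed to compounds overnight at 37 deg C. Blocked degradation read as raised yellow fluorescence (Ex 488/Em 500-530).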
PLK1 PBD inh: inhibitors of human PLK1 polo-box domain binding; P53350; Plk1 PBD binding of FITC phosphopeptide, fluorescence polarization; Potency, µM, usual class: inhibitors; hit rate 2.8% among 360,000; AID 720504; further: series mostly up to about 57 µM; nearly all actives have a fitted effect of over 65% in size
Target sequence (P53350 whole entry, looked up, the tested form may be a part): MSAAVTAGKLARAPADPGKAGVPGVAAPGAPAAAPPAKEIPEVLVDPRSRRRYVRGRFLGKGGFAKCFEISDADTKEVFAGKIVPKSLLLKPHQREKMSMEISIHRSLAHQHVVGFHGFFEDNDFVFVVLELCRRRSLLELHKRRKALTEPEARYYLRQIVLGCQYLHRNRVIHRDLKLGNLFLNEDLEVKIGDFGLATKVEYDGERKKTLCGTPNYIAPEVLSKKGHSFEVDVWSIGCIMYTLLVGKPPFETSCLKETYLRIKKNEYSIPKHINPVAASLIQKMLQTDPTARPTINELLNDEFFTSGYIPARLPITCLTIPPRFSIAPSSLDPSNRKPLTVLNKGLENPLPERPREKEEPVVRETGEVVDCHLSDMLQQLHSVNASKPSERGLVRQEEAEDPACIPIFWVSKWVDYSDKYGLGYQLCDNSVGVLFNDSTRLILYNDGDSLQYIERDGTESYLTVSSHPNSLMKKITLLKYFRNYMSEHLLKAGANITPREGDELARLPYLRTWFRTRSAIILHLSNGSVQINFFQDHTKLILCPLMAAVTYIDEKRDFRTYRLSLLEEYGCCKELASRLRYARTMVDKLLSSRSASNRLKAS
Numbers stand for hits; – = inactive; ? = inconclusive; · = no result shown. Unless noted, the call rests on the fitted dose curve; in most records, active means well fitted curve in the direction sought with a large enough effect; inconclusive means small, poorly fitted or top-dose-only effect, or another doubt; inactive means no such curve, though single readings can be large; an effect the other way counts as inactive or inconclusive.

SMILES	VDR inhibitor	Vif-APOBEC3G blk	TSHR antagonist	Vif-A3F inh	PLK1 PBD inh
Cc1ccc(NC(=O)c2ccc3c(c2)CCN3S(C)(=O)=O)cc1	·	–	·	–	–
COc1ccc(N(CC(=O)Nc2c(C)cccc2C)S(=O)(=O)c2ccccc2[N+](=O)[O-])c(OC)c1	–	–	–	–	–
COc1ccc(C2(C(=O)c3ccccc3)C(=O)c3ccccc3C2=O)cc1	?	–	–	–	12µM
COc1ccc(CNC(=O)CN2C(=O)COc3ccc(S(=O)(=O)N4CCCCCC4)cc32)cc1	–	–	·	–	·
Clc1ccc(SCCCCN2CCNCC2)cc1	–	–	–	–	24µM
Cc1sc2nc(CSCC(=O)Nc3ccccc3C#N)[nH]c(=O)c2c1C	–	–	–	13µM	?
COc1ccc2[nH]c3c(=O)n(CCCCC(=O)NCCN4CCCC4)c(=S)[nH]c3c2c1	–	–	–	–	–
Cc1ccccc1N1C(=O)c2cccc3c(N(C)CCO)ccc(c23)C1=O	–	–	–	13µM	?
O=C(Nc1cc(Sc2ccccn2)cc([N+](=O)[O-])c1)c1ccc([N+](=O)[O-])cc1	?	–	–	–	1.1µM
O=C(c1ccccc1)c1coc2c1C(=O)c1ccccc1C2=O	–	–	–	–	–
O=[N+]([O-])C(=C1Nc2ccccc2N1)/C(Cl)=C(/Cl)Br	–	–	–	–	30µM
CCCCCCCCCCCCCCOc1ccc(C(=O)O)o1	11µM	·	·	·	·
CCOC(=O)c1sc(NC(=O)c2cc(-c3ccc(C)cc3)nc3ccccc23)c(C#N)c1C	79µM	–	–	–	2.7µM
COc1cccc(CNC(=O)CCn2ccc3cc(S(=O)(=O)N4CCC(C)CC4)ccc32)c1	–	–	–	–	–
O=C(NNc1cc(Cl)cc(Cl)c1)c1sccc1Cl	–	·	·	·	·
CSc1ccc(CNC(=O)CCn2c(=O)c3cccn3c3ccc(F)cc32)cc1	–	?	·	–	·
Cn1nc(C(=O)O)c(=O)n(C)c1=O	–	–	·	–	26.7µM
CN(Cc1ccco1)c1nc(-c2ccccc2C(F)(F)F)nc2ccccc12	35µM	·	·	·	·
O=C(NNS(=O)(=O)c1ccccc1[N+](=O)[O-])c1cccnc1	?	–	–	–	27µM
CC(C)OC(=O)[C@@H]1CC[C@H](C)[C@@H](CCCCO)O1	–	·	·	·	·
CCCC(=O)N(C1CC(C)C(C#N)(C#N)C1(C#N)C#N)N(C)C (stereo not drawn)	8.9µM	–	?	–	6µM
O=[N+]([O-])c1ccc(O)c(-c2nn[nH]n2)c1	–	–	–	–	3.36µM
CN(C)c1c(Br)cc(C=O)cc1Br	·	–	·	·	·
CCOC(=O)Cc1csc(NC(=O)NC2(C(F)(F)F)Oc3ccc(Cl)cc3O2)n1 (stereo not drawn)	?	–	–	–	17µM
Cc1ccc(C2NC(=O)c3c(sc4c3CCN(C)C4)N2)s1 (stereo not drawn)	?	–	–	–	–
SMILES	VDR inhibitor	Vif-APOBEC3G blk	TSHR antagonist	Vif-A3F inh	PLK1 PBD inh
O=C(COCc1cc(-c2cccs2)on1)NC1CCCCC1	–	–	-88.4	–	–
Cc1ccccc1C1CC(=O)Oc2ccc(C(C)(C)C)cc21 (stereo not drawn)	–	·	·	·	·
CC(=O)c1cc(-c2ccccc2)n(CC(=O)Nc2ccc(C)cc2C)c1C	–	–	·	–	·
C=C1C=C(C(F)F)n2ncc(C(=O)NCc3ccccc3OC)c2N1	·	–	·	·	·
O=C(NC1CCCCC1)C(=S)NCCc1ccccc1	?	–	–	–	23.8µM
O=C(O)c1cc(S(=O)(=O)N2CCCCC2)sc1Cl	–	–	–	–	–
COC(=O)C(C)N1C(=O)S/C(=C\c2ccc(-c3ccc(C(=O)O)cc3C)o2)C1=O (stereo not drawn)	22µM	?	–	?	30µM
Cc1ccc(C(=O)CNc2cc(C)ccc2C)cc1	?	–	–	–	–
CC(=O)OCC1=C(C(=O)O)N2C(=O)[C@@H](NC(=O)Cc3ccccc3)[C@H]2SC1	–	–	·	–	–
COc1ccc(/C=C/C(=O)NCCN2CCOCC2)cc1OC	–	–	–	–	17µM
CCNC(=S)N1CCN(c2ccc([N+](=O)[O-])cc2)CC1	–	–	–	–	30µM
CC(C)CC(NC(=O)OCc1ccccc1)C(=O)NC(Cc1ccccc1)C(=O)CCl (stereo not drawn)	71µM	–	·	–	–
COc1ccccc1-c1cn(-c2ccccc2)c(=S)[nH]1	–	–	–	–	–
CN(C(=O)c1ccoc1)c1ccccc1I	–	–	·	·	·
CSCC[C@H](NC(=O)[C@H](CC(C)C)NC(=O)[C@@H]1CCCN1C(=O)[C@H](Cc1ccccc1)NC(=O)[C@H](Cc1ccccc1)NC(=O)[C@@H]1CCC(=O)N1)C(N)=O	–	·	·	·	·
COc1ccccc1NS(=O)(=O)c1cc(NC(=O)c2cnccn2)ccc1N1CCOCC1	–	–	–	–	–
O=C(NNc1ccc(Cl)cc1)c1sccc1Cl	?	–	–	–	27µM
O=C(NC1CCCCC1)[C@@H]1CC=C[C@@H]2CCN(Cc3ccc(Cl)c(Cl)c3)C(=O)[C@@H]21	·	–	·	·	·
CC(c1ccccc1)n1c(-c2ccccc2)n[nH]c1=S (stereo not drawn)	·	–	·	·	·
CCCCNc1ccc2c3c(cccc13)C(=O)N(CCCC)C2=O	–	–	–	–	2.1µM
CCCC(=O)NC(NC1CCS(=O)(=O)C1)C(Cl)(Cl)Cl (stereo not drawn)	–	–	–	–	26.7µM
COc1ccccc1Cn1cc(C(=O)c2ccc(C)cc2)c(=O)c2cc(C)ccc21	–	–	·	–	·
N#C/C(=C\c1c[nH]c2ccccc12)C(=O)c1ccc(O)c(O)c1	?	·	–	·	·
CC[C@H](C)[C@H](NC(=O)[C@H](Cc1ccc(O)cc1)NC(=O)[C@@H]1CCCN1C(=O)[C@@H](N)CCCN=C(N)N)C(=O)N[C@@H](CC(C)C)C(=O)O	–	·	·	·	·
Cc1cc(CN2CCCC(C(=O)Nc3cccc(-n4cccn4)c3)C2)cc(C)c1O (stereo not drawn)	–	–	–	–	?
SMILES	VDR inhibitor	Vif-APOBEC3G blk	TSHR antagonist	Vif-A3F inh	PLK1 PBD inh
O=C(Nc1sc2c(c1C(=O)O)CCC2)c1ccc(F)cc1	–	–	–	?	–
Oc1ccc(N=Nc2c(O)ccc3ccccc23)cc1	–	–	–	–	–
O=C(O)c1ccccc1OS(=O)(=O)O	–	·	·	·	·
CCn1c(=O)n(-c2ccc(C)c(F)c2)c(=O)c2sc3ccccc3c21	–	–	·	–	·
CN(C)C(=C(C#N)C#N)N1CCN(c2ccc(Cl)cc2)CC1	–	–	–	–	30µM
C[C@H](C(=O)O)c1ccc2cc(O)ccc2c1	–	·	·	·	·
COc1ccc(N2CCN(C(=O)c3cccc(Br)c3)CC2)c([N+](=O)[O-])c1	?	–	–	–	27µM
COc1ccccc1-c1ccc(/C=C2/C=C(C)OC2=O)o1	?	–	–	–	?
COc1ccc(C(=O)/C=C/c2ccc(OCc3ccccc3)cc2)cc1CSCC(=O)O	?	–	–	–	24µM
COc1cc(-c2cc(C(=O)Nc3ccc(O)cc3)c3ccccc3n2)cc(OC)c1OC	–	–	–	–	27µM
O=S(=O)(c1ccc(OC(F)(F)F)cc1)N1CCN(c2nc(-c3cccs3)nc3ccccc23)CC1	–	–	·	·	·
COc1ccc(-n2c(C)cc(C=O)c2C)cc1Cl	–	–	–	–	–
Cc1cc(C)c2c(=O)c(C#N)coc2c1	–	–	–	–	17µM
COc1nc(-c2ccccc2)c2cc(C)ccc2n1	?	–	–	–	21.2µM
c1ccc(-c2nn[nH]n2)c(Nc2cccc3c2CCCC3)c1	39.8µM	·	·	·	·
c1ccc(CCc2nc3ccccc3[nH]2)cc1	–	–	–	–	–
O=C1NC(=S)NC1=Cc1ccco1	28µM	–	·	–	24µM
